Data published in PubChem BioAssay (NCI).
This is part of a sample that, as a whole, favours compounds with a hit. Of some 83,000 tested, about 20% had one in any assay.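 Results are percent growth after 48 hours of single-concentration exposure. 100 means growth as in untreated cells, lower positive values show inhibition; negative values down to -100 show cell death.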 Values without a mark were called inactive. The source made the active and inactive calls. How the source made its calls: active means growth percent below 10; inactive means the rest.

What was measured:
Assay in all cases: NCI-60 one-dose screen, 48 h (100 = growth as untreated, 0 = no growth, -100 = all killed)
SK-MEL-2 melanoma = conditions: 10 µM unless noted
EKVX NSCLC = conditions: 10 µM unless noted
SN12C renal = conditions: 10 µM unless noted
UO-31 renal = conditions: 10 µM unless noted
TK-10 renal = conditions: 10 µM unless noted
CAKI-1 renal = conditions: 10 µM
A498 renal = conditions: 10 µM unless noted
CCRF-CEM leukemia = conditions: 10 µM unless noted
MOLT-4 leukemia = conditions: 10 µM unless noted
ACHN renal = conditions: 10 µM unless noted

SMILES | growth (SK-MEL-2 melanoma) | growth (EKVX NSCLC) [%] | growth (SN12C renal) [%] | growth (UO-31 renal) | growth (TK-10 renal) [%] | growth (CAKI-1 renal) [%] | growth (A498 renal) | growth (CCRF-CEM leukemia) | growth (MOLT-4 leukemia) | growth (ACHN renal) [%]
CCCCNc1cc(C(=O)O)cc(S(N)(=O)=O)c1Oc1ccccc1 | 106% | 106 | 97.1 | 85.4% | 104 | 89.3 | 89.1% | 105% | 110% | 
CCCCCCCCCCCC(=O)OCCNC(=O)C[n+]1ccccc1 | 97.7% | 91.8 | 102 | 83% | 101 |  |  | 98.1% | 104% | 99.9
CC(C)CNCC(O)COc1ccc(C(C)(C)c2ccc(OCC(O)CNCC(C)C)cc2)cc1 (stereo unspecified) | -6.06% (active) | 69.4 | 67.5 | -32.2% (active) | 66.6 |  | 59.8% | 0.812% (active) |  | 
CCOC(=O)c1noc2c1CCc1c-2cn(Cc2ccc(OC)cc2)c1-c1cc(OC)c(OC)c(OC)c1 | 35.4% | 48.6 | 44.7 | 30.9% | 68.8 |  | 56.2% | 15% |  | 
C#C[C@@]1(O)[C@@H](CO)O[C@@H](n2cc(Br)c3c(Cl)ccnc32)[C@@H]1O | 68.7% | 58.7 | 23.7 | 45.2% | 63.3 |  | -20% (active) | 12.8% | 1.9% (active) | 
CC(C)NCC(O)COc1ccc(CC(N)=O)cc1 (stereo unspecified) | 105% | 101 | 104 | 83.5% | 105 | 94.1 | 92.9% | 100% | 107% | 
CC(CCC(=O)O)[C@H]1CCC2C3C(=O)C[C@@H]4CC(=O)CC[C@]4(C)C3CC(=O)[C@@]21C (stereo partly specified) | 128% | 93.6 | 93.2 | 83.8% | 116 | 84.7 | 88% | 103% | 96.7% | 
COc1ccc(C2=NN(C(=O)COc3ccc(Cl)cc3)C(O)(c3cc(F)c(Cl)cc3Cl)C2)cc1 (stereo unspecified) | 99.2% | 80.5 | 119 | 74.7% | 89.5 |  |  | 7.54% (active) | 77.3% | 104
CCOC(=O)NNc1nncc2ccccc12 | 119% | 78.3 | 97 | 90.4% | 106 | 84.1 | 96% | 109% | 94% | 
Cc1ccc(-c2nc3c(N=Nc4ccc(S(N)(=O)=O)cc4)c(N)nn3c(N)c2C#N)cc1 | 27% | 69.8 | 33.2 | 69% | 65.8 | 41 | 59.3% | 11.9% | 3.58% (active) | 
COc1ccc(Cl)cc1NC(=O)c1cc2c([nH]1)-c1nc(N)sc1CCC2 | 98% | 92.5 | 97.4 | 79.4% | 97.8 |  | 95.9% | 86.7% | 62% | 
CC(=O)Nc1ccc([I+]c2ccc([N+](=O)[O-])cc2)cc1 | 103% | 88.7 | 88.3 | 60.8% | 87.4 |  |  | 89.2% | 86.9% | 89.7
O=C1C(Cl)=C(Nc2cccc3cc4ccccc4nc23)C(=O)c2ccccc21 | 44.2% | 71.9 | 45.1 | 25.7% | 54.5 |  | 46.5% | 64.8% | 25.9% | 
O=C(COc1ccc(Cl)cc1)N1CCN(Cc2ccc3c(c2)OCO3)CC1 | 123% | 85.9 | 91 | 61.5% | 116 | 76.6 | 84.5% | 97.4% | 100% | 
